Assay results reported in PubChem BioAssay (Tox21).
Records with an inconclusive call do not appear. Active and inactive are the calls of the source. Unless noted, calls come from the whole dose curve; as a rule, active = well fitted curve in the direction sought with a large enough effect in the repeat runs; inconclusive = weak or mixed curves; inactive = no such curve, though single readings can be large; an effect the other way counts as inactive or inconclusive.

Key:
[1] = target: Thyrotropin receptor (Homo sapiens) (UniProt P16473); assay: qHTS assay to identify small molecule antagonists of the thyroid stimulating hormone receptor (TSHR) signaling pathway (AID 1259385; calls by dose curve; note: nearly all actives have a fitted effect of over 20% in size)
Procedure, shortened: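 TSHR-HEK293 cells (800/well) plated 18 h, then compounds with Ro20-1724 and TSH at 1.5 ng/mL final, 30 min at room temperature. cAMP quantified by HTRF (cAMP-d2/anti-cAMP-cryptate, 1 h); 15 concentrations in triplicate.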

[2] = qHTS assay to identify small molecule agonists of the estrogen receptor alpha (ER-alpha) signaling pathway in the presence of an antagonist - cell viability counter screen (AID 1259386);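 note: series mostly up to about 92 µM; cells exposed to compounds for 22 h at 37 °C before the viability read; nearly all actives have a fitted effect of over 30% in size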
Procedure, shortened: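 Viability counter screen using VM7Luc4E2 (full-length ER-alpha, four ERE-luciferase). The cells were treated with compounds alongside ICI-182,780 10.0nM for 22hr, and live-cell protease fluorescence was quantified with CellTiter-Fluor.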

[3] = target: Progesterone receptor (Homo sapiens) (UniProt P06401); assay: qHTS assay to identify small molecule agonists of the progesterone receptor (PR) signaling pathway (AID 1346784; calls by dose curve; note: nearly all actives have a fitted effect of over 30% in size)
Procedure, shortened: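 Agonist qHTS: compounds pinned onto 3,000 PR-UAS-bla HEK 293T cells per well in charcoal-stripped serum medium, 16hr at 37C, then beta-lactamase activity measured by LiveBLAzer FRET fluorescence after 2 hours at room temperature.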

[4] = target: Progesterone receptor (Homo sapiens) (UniProt P06401); assay: qHTS assay to identify small molecule antagonists of the progesterone receptor (PR) signaling pathway (AID 1346795; active = well fitted inhibition curve with a large enough effect in the signal ratio in the repeat runs, not every such curve was filed as active; the % refers to the signal ratio)
Procedure, shortened: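 Antagonist mode with agonist R5020 at 1 nM final and 16 hr incubation at 37C. Reporter was beta-lactamase driven by UAS in HEK293T (PR-UAS-bla), 2% charcoal-stripped serum; signal from LiveBLAzer FRET substrate, 2 hr at room temperature.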

[5] = qHTS assay to identify small molecule antagonists of the progesterone receptor (PR) signaling pathway - cell viability counter screen (AID 1346798); note: series mostly up to about 92 µM; nearly all actives have a fitted effect of over 50% in size
Procedure, shortened: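 Cytotoxicity read as CellTiter-Glo luminescence (30 min, room temperature) in the same wells as the beta-lactamase readout. HEK293T PR-UAS-bla cells in charcoal-stripped 2% FBS received compound and R5020, then 16 h at 37C, 5% CO2.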

[6] = qHTS assay to identify small molecule agonists of the progesterone receptor (PR) signaling pathway - cell viability counter screen (AID 1346799; calls by dose curve; note: nearly all actives have a fitted effect of over 45% in size)
Procedure, shortened: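 Cytotoxicity measured by CellTiter-Glo luminescence (30 min, RT) in the same wells as the PR beta-lactamase agonist read. Those HEK293T cells had 16 h compound treatment at 37 C in 2% charcoal-stripped FBS medium.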

[7] = qHTS assay to identify small molecule antagonists of the TGF-beta/Smad signaling pathway - cell viability counter screen (AID 1346824); note: nearly all actives have a fitted effect of over 50% in size
Procedure, shortened: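 SBE-bla HEK 293T cells, incubated overnight, then compound plus 0.25 ng/mL TGF-beta1 (stock added) for 5 hr at 37 C. Viability was read in the same wells by CellTiter-Glo luminescence after 30 min at room temperature.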

[8] = qHTS assay to identify small molecule agonists of the TGF-beta/Smad signaling pathway - cell viability counter screen (AID 1346829); note: top concentration of the series differs between compounds; nearly all actives have a fitted effect of over 45% in size
Procedure, shortened: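 Here the cytotoxicity of library compounds is measured in SBE-bla HEK 293T cells treated for 5 hr, using CellTiter-Glo added to wells already read for the beta-lactamase reporter.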

[9] = qHTS assay to identify small molecule agonists of the TGF-beta/Smad signaling pathway (AID 1346859; active = well fitted activation curve with a large enough effect in the signal ratio in the repeat runs, not every such curve was filed as active; the % refers to the signal ratio; note: series mostly up to about 77 µM)
Procedure, shortened: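 Fluorescence (ex 405 nm; em 460 and 530 nm) was read 2 h after LiveBLAzer FRET substrate at RT. The preceding compound treatment of overnight-plated SBE-bla HEK293T cells lasted 5 h at 37 C.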

[10] = Human pregnane X receptor (PXR) small molecule agonists, qHTS cell viability counter screen (AID 1346977); note: nearly all actives have a fitted effect of over 50% in size
Procedure, shortened: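 Same-well viability read: CellTiter-Fluor added after 23 hr compound exposure, fluorescence measured 1 hr later. Cells were PXR-Luc HepG2 seeded at 2,000/well in 5% charcoal-stripped FBS medium, rested 5 hr before dosing at 37 C.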

[11] = Caspase-3/7 induction in HepG2 cells by small molecules, qHTS assay (AID 1346978); note: nearly all actives have a fitted effect of over 15% in size
Procedure, shortened: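 Wild-type HepG2 cells, 2,000/well, settled 5 hr at 37 C and 5% CO2, then compound-treated for 17 hr; caspase-3/7 activity read by luminescent Caspase-Glo 3/7 after 30 min at room temperature.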

[12] = Caspase-3/7 induction in CHO-K1 cells by small molecules, qHTS cell viability counter screen (AID 1346979); note: nearly all actives have a fitted effect of over 35% in size
Procedure, shortened: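 Cytotoxicity counter screen: CellTiter-Fluor added to compound-treated wild-type CHO-K1 cells at 16 h (37C, 5% CO2), fluorescence measured 1 h later; same wells as caspase-3/7 measurement.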

[13] = Caspase-3/7 induction in CHO-K1 cells by small molecules, qHTS assay (AID 1346980); note: nearly all actives have a fitted effect of over 15% in size
Procedure, shortened: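 Wild-type CHO-K1 cells exposed to compounds for 17hr at 37 C, 5% CO2. Caspase-3/7 activity then measured by Caspase-Glo 3/7 luminescence after 30min at room temperature.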

[14] = Caspase-3/7 induction in HepG2 cells by small molecules, qHTS cell viability counter screen (AID 1346981); note: series mostly up to about 92 µM; nearly all actives have a fitted effect of over 30% in size
Procedure, shortened: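 Viability determined by CellTiter-Fluor fluorescence in HepG2 wells also used for the luminescent Caspase-Glo 3/7 read. Compounds were present for 16 hr at 37 C, 5% CO2 before reagent addition.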

[15] = target: Nuclear receptor subfamily 1 group I member 2 (Homo sapiens) (UniProt O75469); assay: Human pregnane X receptor (PXR) small molecule agonists, qHTS assay (AID 1346982); note: nearly all actives have a fitted effect of over 35% in size
Procedure, shortened: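 Compound-induced hPXR transactivation of a CYP3A4 luciferase reporter was scored in HepG2 PXR-Luc cells over 24 hr at 37 C, 5% CO2, by luminescence.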

[16] = target: Thyrotropin-releasing hormone receptor (Homo sapiens) (UniProt P34981); assay: qHTS assay to identify small molecule antagonists of the thyrotropin-releasing hormone receptor (TRHR) signaling pathway (AID 1346877; active = well fitted inhibition curve with a large enough effect in the repeat runs, not every such curve was filed as active; note: series mostly up to about 51 µM)
Procedure, shortened: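 Following an 18 h incubation at 37 °C and a 2 h calcium dye load, TRHR-HEK293 cells were exposed to compound (5 min, room temperature) and challenged with TRH, 1 nM final.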

[17] = target: Thyrotropin-releasing hormone receptor (Homo sapiens) (UniProt P34981); assay: qHTS assay to identify small molecule agonists of the thyrotropin-releasing hormone receptor (TRHR) signaling pathway (AID 1346891; calls by dose curve; note: series mostly up to about 58 µM)
Procedure, shortened: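 Agonist-mode intracellular calcium readout: kinetic fluorescence over 3 min at 1 s intervals after compound addition to TRHR-HEK293 cells (18 h seeded, 2 h dye-loaded at 37 C). Fifteen concentrations, triplicates.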

[18] = target: Nuclear receptor subfamily 1 group I member 2 (Rattus norvegicus) (UniProt Q9R1A7); assay: Rat pregnane X receptor (rPXR) activation by small molecules, qHTS assay (AID 1346983); conditions: rPXR luciferase reporter cells, One-Glo luminescence, 24 h; hits give high values; note: nearly all actives have a fitted effect of over 20% in size
Procedure, shortened: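 Cell-based rPXR activation assay: rPXR cells, 2,000 per well, rested 5hr at 37 C, then exposed to compounds in DMSO for 24 hr at 37 C. Luciferase activity read by One-Glo luminescence after 30 min at room temperature.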

[19] = target: Nuclear receptor subfamily 1 group I member 2 (Homo sapiens) (UniProt O75469); assay: Human pregnane X receptor (PXR) activation by small molecules, qHTS assay (AID 1346985); note: nearly all actives have a fitted effect of over 40% in size
Procedure, shortened: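 DPX-2 cells (HepG2 co-transfected with a PXR response element and a CYP3A4-promoter luciferase construct) were seeded at 2,000 per well, rested 5 hr at 37C, then exposed to DMSO-dissolved compounds for 24 hr. Activation was read as luciferase luminescence.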

[20] = target: Nuclear receptor subfamily 1 group I member 2 (Homo sapiens) (UniProt O75469); assay: CYP3A4 induction through human pregnane X receptor (PXR) by small molecules, qHTS assay (AID 1346984); note: nearly all actives have a fitted effect of over 40% in size
Procedure, shortened: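 Readings come from a luciferase reporter: DPX-2 cells, which are HepG2 cotransfected with PXR and a CYP3A4-promoter construct, were exposed to test compounds for 24 h at 37C before One-Glo detection.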
% is set by controls: 0 for no effect and ±100 for the full control effect.

Chain of Thyrotropin-releasing hormone receptor (Homo sapiens) (P34981 whole entry, looked up): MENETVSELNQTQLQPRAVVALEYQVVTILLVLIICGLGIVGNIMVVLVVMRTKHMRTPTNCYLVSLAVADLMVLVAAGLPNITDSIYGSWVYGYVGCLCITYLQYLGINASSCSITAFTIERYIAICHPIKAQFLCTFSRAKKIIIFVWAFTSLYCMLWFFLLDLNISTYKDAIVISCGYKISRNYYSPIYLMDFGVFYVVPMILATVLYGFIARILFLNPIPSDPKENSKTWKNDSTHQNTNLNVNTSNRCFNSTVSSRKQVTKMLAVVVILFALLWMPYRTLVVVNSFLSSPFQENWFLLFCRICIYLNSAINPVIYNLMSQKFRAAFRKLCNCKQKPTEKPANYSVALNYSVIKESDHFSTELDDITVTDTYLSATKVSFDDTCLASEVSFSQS
Chain of Thyrotropin receptor (Homo sapiens) (P16473 whole entry, looked up): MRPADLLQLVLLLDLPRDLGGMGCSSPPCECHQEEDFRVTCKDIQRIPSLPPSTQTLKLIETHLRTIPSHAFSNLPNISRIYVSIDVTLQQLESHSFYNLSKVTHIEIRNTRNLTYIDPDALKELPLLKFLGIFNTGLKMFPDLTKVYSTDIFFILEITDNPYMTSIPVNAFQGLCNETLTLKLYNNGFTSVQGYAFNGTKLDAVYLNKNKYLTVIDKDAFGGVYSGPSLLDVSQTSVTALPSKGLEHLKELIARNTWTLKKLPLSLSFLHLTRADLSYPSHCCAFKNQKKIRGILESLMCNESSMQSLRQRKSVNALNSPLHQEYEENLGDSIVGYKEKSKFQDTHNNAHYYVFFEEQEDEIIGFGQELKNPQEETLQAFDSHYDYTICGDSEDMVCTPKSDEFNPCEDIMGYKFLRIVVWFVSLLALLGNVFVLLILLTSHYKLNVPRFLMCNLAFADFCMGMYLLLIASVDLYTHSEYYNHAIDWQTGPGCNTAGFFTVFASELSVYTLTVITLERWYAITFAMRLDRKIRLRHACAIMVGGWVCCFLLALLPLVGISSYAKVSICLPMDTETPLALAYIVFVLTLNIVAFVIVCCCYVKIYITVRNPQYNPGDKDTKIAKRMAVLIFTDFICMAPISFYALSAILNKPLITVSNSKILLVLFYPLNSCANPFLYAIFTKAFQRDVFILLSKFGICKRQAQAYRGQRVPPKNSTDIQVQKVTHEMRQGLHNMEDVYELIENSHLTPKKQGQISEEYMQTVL
Chain of Nuclear receptor subfamily 1 group I member 2 (Homo sapiens) (O75469 whole entry, looked up): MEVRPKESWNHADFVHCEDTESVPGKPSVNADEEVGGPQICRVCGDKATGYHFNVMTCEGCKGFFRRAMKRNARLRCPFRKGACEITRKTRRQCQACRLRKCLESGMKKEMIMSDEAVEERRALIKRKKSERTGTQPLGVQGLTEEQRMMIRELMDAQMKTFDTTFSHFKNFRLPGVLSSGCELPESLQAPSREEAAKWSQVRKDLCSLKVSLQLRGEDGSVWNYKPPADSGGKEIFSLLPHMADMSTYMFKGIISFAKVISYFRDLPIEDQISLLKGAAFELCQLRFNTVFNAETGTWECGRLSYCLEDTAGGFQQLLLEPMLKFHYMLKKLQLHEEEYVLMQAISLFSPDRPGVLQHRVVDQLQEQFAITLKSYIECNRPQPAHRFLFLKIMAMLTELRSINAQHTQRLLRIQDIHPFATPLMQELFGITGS
Chain of Progesterone receptor (Homo sapiens) (P06401 whole entry, looked up): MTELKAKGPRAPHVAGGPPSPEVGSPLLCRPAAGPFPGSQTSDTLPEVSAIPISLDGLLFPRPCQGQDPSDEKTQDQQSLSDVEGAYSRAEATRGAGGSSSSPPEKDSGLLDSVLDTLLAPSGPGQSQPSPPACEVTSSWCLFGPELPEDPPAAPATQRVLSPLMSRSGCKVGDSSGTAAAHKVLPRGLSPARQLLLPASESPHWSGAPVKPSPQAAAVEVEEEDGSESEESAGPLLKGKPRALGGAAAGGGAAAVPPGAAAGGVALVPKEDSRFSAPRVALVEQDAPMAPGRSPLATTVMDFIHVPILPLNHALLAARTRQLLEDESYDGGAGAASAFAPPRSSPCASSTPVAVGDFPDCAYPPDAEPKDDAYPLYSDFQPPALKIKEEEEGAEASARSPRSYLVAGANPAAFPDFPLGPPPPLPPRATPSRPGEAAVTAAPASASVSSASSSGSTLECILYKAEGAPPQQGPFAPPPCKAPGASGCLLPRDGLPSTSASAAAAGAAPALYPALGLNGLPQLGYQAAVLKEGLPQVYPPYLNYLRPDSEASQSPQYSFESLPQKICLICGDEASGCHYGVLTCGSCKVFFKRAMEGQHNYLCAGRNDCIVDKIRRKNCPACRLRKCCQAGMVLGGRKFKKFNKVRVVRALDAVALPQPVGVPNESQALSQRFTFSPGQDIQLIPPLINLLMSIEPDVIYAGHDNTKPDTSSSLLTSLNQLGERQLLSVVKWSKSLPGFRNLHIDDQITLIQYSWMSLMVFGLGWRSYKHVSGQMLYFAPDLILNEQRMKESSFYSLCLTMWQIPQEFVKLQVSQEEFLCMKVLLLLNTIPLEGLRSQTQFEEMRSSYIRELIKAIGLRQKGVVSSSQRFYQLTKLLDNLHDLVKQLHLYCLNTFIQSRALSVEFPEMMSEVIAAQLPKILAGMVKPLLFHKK
Chain of Nuclear receptor subfamily 1 group I member 2 (Rattus norvegicus) (Q9R1A7 whole entry, looked up): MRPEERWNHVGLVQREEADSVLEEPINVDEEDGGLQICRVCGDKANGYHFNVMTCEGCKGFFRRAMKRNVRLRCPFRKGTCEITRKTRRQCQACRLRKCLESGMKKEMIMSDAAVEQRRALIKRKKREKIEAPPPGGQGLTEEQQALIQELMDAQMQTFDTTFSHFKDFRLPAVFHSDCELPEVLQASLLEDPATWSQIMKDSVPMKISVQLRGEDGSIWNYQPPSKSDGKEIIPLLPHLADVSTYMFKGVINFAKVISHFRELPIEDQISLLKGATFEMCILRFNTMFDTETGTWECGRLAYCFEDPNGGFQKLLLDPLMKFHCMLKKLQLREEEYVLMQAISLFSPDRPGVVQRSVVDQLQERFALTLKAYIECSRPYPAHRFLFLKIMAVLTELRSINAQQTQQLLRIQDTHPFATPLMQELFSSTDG

CCC=O
inactive: Potency [1] | Potency [2] | Potency [3] | Potency [4] | Potency [5] | Potency [6] | Potency [7] | outcome [8] | outcome [9] | Potency [10] | Potency [11] | Potency [12] | outcome [13] | Potency [14] | Potency [15]

CC(C)(CC(=O)O)C(=O)O
inactive: Potency [1] | Potency [2] | Potency [3] | Potency [4] | Potency [5] | Potency [6] | Potency [7] | outcome [8] | outcome [9] | Potency [10] | Potency [11] | Potency [12] | outcome [13] | Potency [14] | Potency [15]

CC(C)(O)C(=O)c1ccccc1
inactive: Potency [1] | Potency [2] | Potency [3] | Potency [4] | Potency [5] | Potency [6] | Potency [7] | outcome [8] | outcome [9] | outcome [16] | outcome [17] | Potency [10] | Potency [11] | Potency [12] | outcome [13] | Potency [14] | Potency [15]

NS(=O)(=O)c1cc(C(=O)NN2C[C@H]3[C@H]4CCC(C4)[C@H]3C2)ccc1Cl
inactive: Potency [1] | Potency [2] | Potency [3] | Potency [4] | Potency [5] | Potency [6] | Potency [7] | outcome [8] | outcome [9] | outcome [16] | outcome [17] | Potency [10] | Potency [11] | outcome [13] | Potency [14] | Potency [15]

CCOC(=O)[C@H](CCc1ccccc1)N[C@@H](C)C(=O)N1[C@H](C(=O)O)C[C@@H]2CCC[C@@H]21
inactive: Potency [1] | Potency [2] | Potency [3] | Potency [4] | Potency [5] | Potency [6] | Potency [7] | outcome [8] | outcome [9] | outcome [16] | outcome [17] | Potency [10] | Potency [11] | Potency [12] | outcome [13] | Potency [14] | Potency [15] | max activation [18] -3.39% | Potency [19]

N[C@H]1CN(c2c(F)cc3c(=O)c(C(=O)O)cn(C4C[C@H]4F)c3c2Cl)CC12CC2 (stereo not given in full)
inactive: Potency [1] | Potency [2] | Potency [3] | Potency [4] | Potency [5] | Potency [6] | Potency [7] | outcome [8] | outcome [9] | outcome [16] | Potency [10] | Potency [11] | Potency [12] | outcome [13] | Potency [14] | Potency [15]

CCN1CCC[C@H]1CNC(=O)c1c(O)c(Cl)cc(Cl)c1OC
inactive: Potency [1] | Potency [2] | Potency [3] | Potency [4] | Potency [5] | Potency [6] | Potency [7] | outcome [8] | outcome [9] | outcome [16] | outcome [17] | Potency [10] | Potency [11] | Potency [12] | Potency [14] | max activation [18] -0.579% | Potency [20]
